JMJD2A Tudor inh – blocks the human JMJD2A Tudor domain; O75164; AlphaScreen JMJD2A-Tudor / H3K4me3 peptide binding; Potency, µM (titrated, usually from 114 µM), for the others: at the top dose activity change, negative = inhibition, usual class: inhibitors; 390,000 tested, 4.4% active; AID 504339; note: % is set by controls: 0 for no effect and ±100 for the full control effect; nearly all actives have a fitted effect of over 50% in size
Target sequence (O75164 whole entry, looked up, the tested form may be a part): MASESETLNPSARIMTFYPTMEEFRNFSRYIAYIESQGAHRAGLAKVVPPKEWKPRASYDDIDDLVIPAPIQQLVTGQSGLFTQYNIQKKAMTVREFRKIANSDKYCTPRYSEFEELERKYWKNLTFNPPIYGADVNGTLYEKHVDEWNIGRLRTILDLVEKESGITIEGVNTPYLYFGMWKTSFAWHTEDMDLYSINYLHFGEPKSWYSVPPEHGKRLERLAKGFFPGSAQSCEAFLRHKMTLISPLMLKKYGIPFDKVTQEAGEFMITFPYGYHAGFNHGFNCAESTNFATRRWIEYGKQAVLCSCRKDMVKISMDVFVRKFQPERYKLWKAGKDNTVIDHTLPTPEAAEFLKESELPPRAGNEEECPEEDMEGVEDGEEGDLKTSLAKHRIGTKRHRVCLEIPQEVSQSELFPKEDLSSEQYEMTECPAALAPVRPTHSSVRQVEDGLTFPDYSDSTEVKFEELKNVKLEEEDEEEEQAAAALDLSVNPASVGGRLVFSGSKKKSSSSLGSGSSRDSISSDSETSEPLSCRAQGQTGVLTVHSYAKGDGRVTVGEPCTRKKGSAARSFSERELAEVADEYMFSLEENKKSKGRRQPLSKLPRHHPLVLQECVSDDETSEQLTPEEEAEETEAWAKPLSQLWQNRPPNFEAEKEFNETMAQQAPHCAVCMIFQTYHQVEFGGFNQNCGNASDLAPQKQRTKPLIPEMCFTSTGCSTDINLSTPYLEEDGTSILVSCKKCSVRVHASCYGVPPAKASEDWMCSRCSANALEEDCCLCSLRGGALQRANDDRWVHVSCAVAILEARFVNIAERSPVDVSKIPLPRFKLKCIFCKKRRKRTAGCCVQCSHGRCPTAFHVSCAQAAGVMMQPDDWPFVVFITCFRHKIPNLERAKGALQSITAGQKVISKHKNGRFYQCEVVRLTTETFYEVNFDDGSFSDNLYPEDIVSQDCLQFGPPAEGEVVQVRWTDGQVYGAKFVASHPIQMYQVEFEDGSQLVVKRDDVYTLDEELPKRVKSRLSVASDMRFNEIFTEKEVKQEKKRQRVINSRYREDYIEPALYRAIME
G9a inh – G9a (human) methyltransferase inhibition; 350,000 tested, 8.8% active; Potency, µM (top dose mostly 102 µM), for the others: at the top dose activity, negative = inhibition, most hits filed as inhibitors; Q96KQ7; G9a H3K9 monomethylation, AlphaScreen, 2 h; note: % is set by controls: 0 for no effect and ±100 for the full control effect; nearly all actives have a fitted effect of over 75% in size
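Enzyme 20 nM + cpd, 15 min RT; add b-H3K9 pep 500 nM / SAM 20 uM; 2 h RT; anti-H3K9me1 Ab 0.5 ug/mL + SA donor / anti-rabbit acceptor beads 20 ug/mL each, 10 min; AlphaScreen read.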
HP1b binding inh – HP1-beta chromodomain-methylated histone interaction inhibition; AlphaScreen HP1-beta / biotin-H3K9me3 peptide binding; Potency, µM (highest dose often 114 µM), without a hit: at the top dose activity change, negative = inhibition, actives largely listed as inhibitors; 390,000 tested, 0.56% active; note: nearly all actives have a fitted effect of over 70% in size
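AlphaScreen: HP1-beta (50 nM) preformed 30 min with biotin-H3(1-18)K9me3 peptide (50 nM) in PBS pH 7.4, 0.01% Tween-20. Compound added for 30 min at RT, then streptavidin donor/nickel chelate acceptor beads (10 ug/mL) for 30 min.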
Sfp PPTase inh – inhibitors of Bacillus subtilis Sfp phosphopantetheinyl transferase. Potency, µM, for inactives: largest response in the series, negative = inhibition, most hits filed as inhibitors. 310,000 tested, 3.5% active. Biochemical Sfp PPTase activity, qHTS;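 note: the enzyme is Sfp with the accession as filed and its product quenches rhodamine fluorescence; 0% = enzyme reaction without inhibitor and -100% = no enzyme wells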
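After 15 min at room temperature with compound, 15 nM Sfp received 5 uM rhodamine-CoA plus 12.5 uM BHQ-2-ybbR (50 mM Hepes pH 7.6, 10 mM MgCl2). Rate came from the fluorescence difference over 30 min, ex 525/em 598 nm.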
BAZ2B inh – BAZ2B (human) inhibition | Q9UIF8 | 360,000 tested, 4.4% active | Potency, µM (highest dose often 114 µM), for inactives: at the top dose activity change, negative = inhibition, actives largely listed as inhibitors | AlphaScreen BAZ2B-H3K14Ac peptide displacement; note: % is set by controls: 0 for no effect and ±100 for the full control effect; nearly all actives have a fitted effect of over 60% in size
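Protein-peptide AlphaScreen: BAZ2B 50 nM, b-H3K14Ac 50 nM, 1x PBS pH 7.4 + 0.01% Tween-20. Preincubation 30 min RT; cpd 30 min RT (top 110 uM); beads 20 min RT, light-protected.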
* hit, by the source's call; ? = inconclusive; . = no result given; [ ] = another dose, or the depositor's remark. This is a sample that favours compounds with a hit; in the whole collection about 12% have one here. Calls come from the whole dose curve; as a rule, active = well fitted curve in the direction sought with a large enough effect; inconclusive = small, poorly fitted or top-dose-only effect, or another doubt; inactive = no such curve, though single readings can be large; an effect the other way counts as inactive or inconclusive. Potency is the fitted concentration of half-maximal effect.

SMILES	JMJD2A Tudor inh	G9a inh	HP1b binding inh	Sfp PPTase inh	BAZ2B inh
CSc1nsc2nc(=O)c(/C=C3\C(C)=Nc4ccccc43)c(N)n12	-32%	18µM*	19%	9%	?
CCn1c(=O)c([N+](=O)[O-])c(NCCN(C)C)c2ccccc21	-11%	56µM*	29%	3.5µM*	-29%
COC(=O)c1c(C)nc(C)c(C(=O)OC)c1-c1ccsc1	-13%	0%	33%	16%	-12%
CCOC(=O)C(N)CSC1CC(=O)N(c2ccc(OCC)cc2)C1=O (configuration not stated)	-10%	?	48%	-7%	0%
CN(CC(=O)Nc1ccc(F)cc1)C(=O)CSc1nccn1C	3%	50µM*	25%	.	-4%
CCC(=O)N1CCc2cc(Br)cc(S(=O)(=O)CCC(=O)N3CCN(c4cccc(C(F)(F)F)c4)CC3)c21	-8%	-31%[59 µM]	7%	.	-2%
CCOC(=O)c1ccc(N2CCN(c3cccc(Cl)c3)CC2)c(NC(=O)Nc2ccc(Cl)cc2)c1	-28%	-18%[59 µM]	43%	.	-8%
COc1ccc(C(=O)Nc2ccc(Nc3ccccc3)cc2)cc1[N+](=O)[O-]	35µM*	?	?	12%	?
CCOc1ccc(N2C(=O)/C(=C/c3ccccc3OCC(=O)OC)N(CC(=O)OC)C2=S)cc1	-32%	?	4%[57 µM]	7%	-37%
CC1(C)C(=O)Nc2ccccc2N1C(=O)COC(=O)C1CCCCC1	-6%	7%[59 µM]	28%	14%	4%
CC(C)S(=O)(=O)C1=NSC2=NC(=O)/C(=C\c3ccc(-c4ccccc4)o3)C(=N)N21	-26%	?	1%	-1%	?
CCC(=O)OCCNc1cc(SCCC(=O)OC)c2nonc2c1[N+](=O)[O-]	-16%[57.1 µM]	13µM*	12%[57 µM]	-25%	-8%
CC(C)OCc1cc(CN2CCN(c3ccccc3)CC2)c(O)c2ncccc12	25µM*	-10%[59 µM]	21%	.	8.9µM*
O=C(Nc1ccc(N2CCOCC2)c(C(=O)O)c1)c1ccc(Br)cc1	71µM*	-37%[59 µM]	33%	.	?
Cc1ccc(C(C)C)c(OCCN(C)C)c1	2.8µM*	3.5µM*	?	?	35µM*
S=C(c1ccccc1)N1CCN(C(=S)c2ccccc2)CC1	1%	?	39%	1%	-29%
COc1cccc(/C=C/C(=O)OCC(=O)Nc2ccc(Cl)c(S(=O)(=O)N(C)C)c2)c1	-5%	9%	35%	?	-25%
FC(F)(F)c1cccc(N2CCN(c3nnnn3-c3ccccc3)CC2)c1	-3%	27%[12.7 µM]	26%	9%	2%
Cc1cc(C)c(C)c(OCCn2ccnc2)c1	-25%	?	41%	-7%	-39%
O=C(NC1CCCC1)C(c1cccs1)N(CC1CCCO1)C(=O)Cc1cccs1 (configuration not stated)	-3%	45µM*	43%	-8%	7%
Cc1ccc(O)c(C(=O)c2cnc3c(c2)c(C)nn3-c2ccccc2)c1	-33%	-18%[59 µM]	-8%	-13%	-38%
CN(C)c1ccc(N2CN=C3SCC(=O)N3C2)cc1	50µM*	?	56µM*	?	25µM*
O=C(Nc1cccnc1)c1ccc(NS(=O)(=O)c2cc([N+](=O)[O-])ccc2Cl)cc1	-17%	50µM*	20%	-23%	79µM*
O=C(CSc1nnc2ccc(-c3ccco3)nn12)Nc1ccccc1F	-18%	14µM*	73%	.	?
O=C(Cn1nnc(-c2ccccc2)n1)NNC(=O)c1ccccc1	-11%	40µM*	?	-27%	-18%
SMILES	JMJD2A Tudor inh	G9a inh	HP1b binding inh	Sfp PPTase inh	BAZ2B inh
CSC1=NC(=O)/C(=C\c2cccc3ccccc23)S1	?	-23%	-17%	-13%	40µM*
S=c1[nH]nc(C2CCCCC2)n1/N=C/c1ccco1	13µM*	1.4µM*	-5%	-2%	-9%
Cc1ccccc1CC(=O)Nc1ccc2c(C)cc(=O)oc2c1	-24%	.	18%	13%	-16%
S=c1[nH]nc(-c2cccnc2)n1/N=C/c1ccc(Br)s1	5.6µM*	?	56%	4%	-36%
Cc1cccc(C)c1Nc1c(-c2ccccn2)nc2ccc(Cl)cn12	?	24%[59 µM]	8%	.	?
COc1ccc(N2CCN(C(c3ccccc3OC)c3nnnn3C3CCCC3)CC2)cc1 (configuration not stated)	56µM*	16µM*	?	4%	45µM*
O=C(NCCc1nc2ccccc2[nH]1)c1ccc([N+](=O)[O-])cc1	-21%	-7%	18%	2%	-2%
CC(=O)Nc1ccc(NC(=O)COC(=O)CCNS(=O)(=O)c2c(Cl)cccc2Cl)cc1	-9%	-50%	46%	.	6%
CC(=O)NC(=S)NNC(=O)COc1ccc(Br)cc1	25µM*	1.8µM*	0%	-52%	9%

Screening results deposited in PubChem by National Center for Advancing Translational Sciences (NCATS).
